Outcome data for 40 compounds are collected here from PubChem BioAssay (EPA / NIEHS).

Inconclusive results are not listed. Active and inactive are the calls of the source. How the source made its calls: active means hit-call score of the fitted dose curve at least 0.9, where 1 is the maximum; inconclusive means response in the unintended direction; inactive means score below 0.9.

This assay can be described thus: CCTE_Harrill_HTTr_CellCount_MCF7: CCTE's Cell Proliferation Assessment for the High-Throughput Transcriptomics (HTTr) Platform, Harrill Lab (AID 2284012).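 Further: intended direction is loss of nuclei count meaning fewer cells.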 The source says:
This is a cell-based assay that evaluates cell viability and cell growth using high content imaging to count the number of Hoechst-labeled nuclei that are present in an assay well in 384-well format.This is a cell-based assay that evaluates cell viability and cell growth in MCF-7 cells. This was part of a full screening experiment. High content imaging is used to count the number of Hoechst-labeled nuclei that are present in an assay well in 384-well format.The assay component endpoint CCTE_Harrill_HTTr_CellCount_MCF7 was analyzed with bidirectional fitting relation to DMSO as the negative control and baseline of activity. Using a type of viability reporter, loss-of-signal activity can be used to understand changes in cell count. To generalize the intended target to other relatable targets, this assay endpoint is annotated to cell cycle, where the subfamily is cell count.
Chemicals were tested in MCF7 cells in an eight point dilution series with a six hour exposure duration.
As for `CCOCCO`, the compound was called inactive.
With `COC(=O)CC(=O)OC` the entry was “inactive”; with `Cn1c(=O)c2c(ncn2C)n(C)c1=O`, “inactive”; with `COc1ccc2sc(C(=O)Nc3nnn[nH]3)c(OC(C)C)c2c1`, “inactive”.
As for `COc1ccc(-n2nc(C(F)F)cc2-c2ccc(S(C)=O)cc2)cc1` (stereo not given), the call was inactive.
On to `COC(=O)c1c(Cl)c(Cl)c(C(=O)OC)c(Cl)c1Cl`, for which the compound was classed as inactive.
Then `CCOCCOCCOCCO`, with “inactive”; and `CCNc1ccccc1`, with “inactive”.
Turning to `O=C(O)CCN(C1(C(=O)NO)CCCC1)S(=O)(=O)c1ccc(Oc2ccc(F)cc2)cc1`, the result was inactive.
Then `COCCOc1cc2cc(C(=O)NC3CCN(C(C)C)CC3)n(CC(=O)Nc3ccc(Cl)cn3)c2cn1`, with “inactive”.
With `Nc1nc2ncc(CNc3ccc(C(=O)N[C@@H](CCC(=O)O)C(=O)O)cc3)nc2c(=O)[nH]1` the entry was “inactive”; with `Cn1cnc([N+](=O)[O-])c1Sc1ncnc2nc[nH]c12`, “inactive”.
With `CC/C(=C\C(=N/O)C(N)=O)C(C)[N+](=O)[O-]` (stereo not given) the entry was “inactive”.
For the compound `O=C1CCC(N2C(=O)c3ccccc3C2=O)C(=O)N1` (stereo not given), the call was inactive.
Then `CCOC(=O)c1ccc(C2CCC(NC[C@H](O)COc3ccc(O)c(NS(C)(=O)=O)c3)CC2)cc1` (stereo not given in full), with “inactive”; and `Cc1c(-c2cccnc2)c2ccccc2n1CCCCC(=O)O`, with “inactive”.
Take `CCCN(C1CCN(C(=O)C2CCNCC2)CC1)[C@@H]1CCc2ccc(OC)cc2C1`: the compound was called inactive.
For the compound `CC(C)c1cccc(C(C)C)c1N1C(=O)c2ccc(O)cc2C1=O`, the compound was classed as inactive.
Then `CC(C)=CCC/C(C)=C\CO`, with “inactive”; and `Fc1ccccc1[C@@H](F)COC1CCC(Nc2ncnc3[nH]ncc23)CC1` (stereo not given in full), with “inactive”.
On to `On1ccccc1=S`, for which the outcome was inactive.
With `CC(C)=CCC/C(C)=C/CO` the entry was “inactive”.
Then `CCN(C(=O)c1cc(C)cc(OC[C@H](C)Nc2ccncc2)c1)C(C)C`, with “inactive”; and `Nc1ccc(Nc2ccccc2)cc1`, with “inactive”.
Consider `CCOc1cccc(-n2cc(C(=O)N3CCN(c4cc(C(=O)O)c5ccccc5c4)CC3)nc2-c2ccc(C)cc2)c1`, for which the result was inactive.
In the case of `C1=CCCC=CCCC=CCC1`, the call was inactive.
Then `CC[C@H]1OC(=O)[C@H](C)[C@@H](O[C@H]2C[C@@](C)(OC)[C@@H](O)[C@H](C)O2)[C@H](C)[C@@H](O[C@@H]2O[C@H](C)C[C@H](N(C)C)[C@H]2O)[C@](C)(O)C[C@@H](C)C(=O)[C@H](C)[C@@H](O)[C@]1(C)O`, with “inactive”; and `CC1=CC(=O)CC(C)(C)C1`, with “inactive”.
With `O=C(O)c1cccc(N(Cc2cccnc2)c2ccc(OC(F)F)c(OC(F)F)c2)c1` the entry was “inactive”; with `COC(=O)c1ccccc1O`, “inactive”.
With `COc1cccc(-c2ccc(/C=C\CN3CCCCCC3)cc2Cl)c1` the entry was “inactive”; with `CC(C)=CCCC(C)CCO` (stereo not given), “inactive”; with `CN(C)c1ccc(N=NS(=O)(=O)O)cc1`, “inactive”.
As to `Cc1ccc(O)cc1`, the compound was classed as inactive.
For `CC(=O)c1ccc2c(c1)[C@H](NC(=O)c1ccc(F)cc1)[C@@H](O)C(C)(C)O2`, the compound was classed as inactive.
Then `O=C(O)c1cc(N=Nc2ccc(S(=O)(=O)Nc3ccccn3)cc2)ccc1O`, with “inactive”; and `CCCC(=O)OCC`, with “inactive”; and `CC1(C)C(=O)N(Br)C(=O)N1Br`, with “inactive”.
As to `O=C1OC(=O)C2C3C=CC(C3)C12` (stereo not given), the compound was called inactive.
In the case of `CCCCCCc1ccc(O)cc1O`, the compound was called inactive.
